Source: PubChem BioAssay AID1159580 (chemical genetic matrix, 2015)
Screen size: about 5,500 compounds; about 2,000 (36%) were called active. Not shown: some 18% with an inconclusive outcome. Rule as the data show it: active = normalized growth mostly below about 0.91 (no sharp cut-off); inconclusive = no clear call, values can overlap the other calls; inactive = mostly above about 0.92. The list shows a part of the results.

Assay: chemical genetic growth profiling, strain panel (AID 1159580);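 also: tested at 20 µM; growth read once vehicle control cultures reached saturation at 30 °C; 1 = growth at the plate median or of vehicle wells; lower values mean less growth of the strain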
Conditions: S. cerevisiae deletion strains, growth OD
[1] = locus YJR075W, strain HOC1, hits give low values
[2] = locus YMR307W, strain GAS1, hits give low values
[3] = locus YNL322C, strain KRE1, hits give low values

Measured: normalized growth

COC(=O)C(O)[C@H]1C(C)(C)[C@@H](OC(C)=O)[C@@H]2CC3=C4CC(=O)O[C@@H](c5ccoc5)[C@]4(C)CCC3[C@@]1(C)C2=O (stereo not given in full)
inactive: locus YBR021W, strain FUR4, hits give low values 0.99 | locus YBR229C, strain ROT2, hits give low values 0.996 | locus YCL029C, strain bik1, hits give low values 1.02 | locus YDL035C, strain GPR1, hits give low values 0.994 | locus YDL074C, strain BRE1, hits give low values 0.941 | locus YDL101C, strain DUN1, hits give low values 1.01 | locus YDL185W, strain tfp1, hits give low values 1.01 | locus YDL192W, strain arf1, hits give low values 0.986 | locus YDR101C, strain arx1, hits give low values 1.01 | locus YDR162C, strain NBP2, hits give low values 0.963 | locus YDR318W, strain mcm21, hits give low values 0.989 | locus YDR388W, hits give low values 1 | locus YDR502C, strain sam2, hits give low values 1 | locus YER110C, hits give low values 1 | locus YER155C, strain BEM2, hits give low values 1.01 | locus YER167W, strain BCK2, hits give low values 0.986 | locus YGL078C, strain dbp3, hits give low values 1.01 | locus YGL086W, strain mad1, hits give low values 0.979 | locus YGL248W, strain PDE1, hits give low values 0.992 | locus YGR135W, strain pre9, hits give low values 0.97 | locus YGR252W, strain gcn5, hits give low values 0.989 | locus YHR079C, strain IRE1 (second series), hits give low values 1 | locus YHR094C, strain hxt1, hits give low values 1 | locus YHR129C, strain ARP1, hits give low values 0.989 | locus YHR200W, strain rpn10, hits give low values 1 | locus YIL066C, strain RNR3, hits give low values 0.981 | locus YIL073C, strain SPO22, hits give low values 1 | locus YIL125W, strain kgd1, hits give low values 1.01 | locus YIR030C, strain dcg1, hits give low values 1.01 | locus YJL095W, strain BCK1, hits give low values 0.915 | locus YJL134W, strain LCB3, hits give low values 0.995 | locus YJL168C, strain set2, hits give low values 0.995 | locus YJL187C, strain SWE1 (second series), hits give low values 0.993 | locus YJR043C, strain POL32, hits give low values 1.02 | [1] 0.995 | locus YKL009W, strain mrt4, hits give low values 1.01 | locus YKL068W, hits give low values 1 | locus YKL085W, strain MDH1 (second series), hits give low values 0.995 | locus YKL085W, strain MDH1, hits give low values 0.995 | locus YKL190W, strain CNB1, hits give low values 0.998 | locus YKR001C, strain vps1, hits give low values 0.977 | locus YLR039C, strain RIC1, hits give low values 0.764 | locus YLR058C, strain SHM2, hits give low values 0.99 | locus YLR102C, strain apc9, hits give low values 0.993 | locus YLR262C, strain YPT6, hits give low values 0.805 | locus YLR268W, strain sec22, hits give low values 0.983 | locus YLR330W, strain CHS5, hits give low values 0.992 | locus YLR371W, strain rom2, hits give low values 0.982 | locus YLR418C, strain cdc73, hits give low values 0.906 | locus YML016C, strain PPZ1, hits give low values 0.994 | locus YML032C, strain rad52, hits give low values 1 | locus YML124C, strain tub3, hits give low values 1 | locus YMR078C, strain ctf18, hits give low values 0.983 | locus YMR223W, strain ubp8, hits give low values 0.99 | [2] 0.76 | locus YNL067W, strain RPL9B, hits give low values 0.991 | locus YNL233W, strain BNI4, hits give low values 0.984 | locus YNL250W, strain rad50, hits give low values 1.02 | locus YNL271C, strain bni1, hits give low values 0.998 | locus YNL298W, strain CLA4, hits give low values 1.01 | locus YNL307C, strain MCK1, hits give low values 0.991 | [3] 1 | locus YNR052C, strain pop2, hits give low values 0.99 | locus YOL012C, strain htz1 0.744 | locus YOL147C, strain pex11, hits give low values 1 | locus YOR061W, strain CKA2, hits give low values 0.997 | locus YOR069W, strain VPS5, hits give low values 0.996 | locus YOR136W, strain idh2, hits give low values 1.01 | locus YOR144C, strain elg1, hits give low values 1 | locus YOR184W, strain ser1, hits give low values 0.965 | locus YOR316C, strain cot1, hits give low values 1.01 | locus YPL055C, strain LGE1, hits give low values 1.01 | locus YPR119W, strain clb2, hits give low values 1 | locus YPR141C, strain kar3, hits give low values 0.992 | locus YPR163C, strain tif3, hits give low values 1 | locus YPR167C, strain met16, hits give low values 1 | strain wtn01, hits give low values 0.995

CC(=O)NC1C(O)OC(COS(=O)(=O)O)C(OC2OC(C(=O)O)C(OC3OC(CO)C(OC4OC(C(=O)O)C(O)C(O)C4OS(=O)(=O)O)C(OS(=O)(=O)O)C3NS(=O)(=O)O)C(O)C2OS(=O)(=O)O)C1O (stereo not given)
inactive: locus YAL021C, strain ccr4, hits give low values 0.991 | locus YAL026C, strain drs2, hits give low values 0.974 | locus YAL030W, strain snc1, hits give low values 0.988 | locus YBL061C, strain skt5, hits give low values 0.964 | locus YBR009C, strain hhf1, hits give low values 0.989 | locus YBR023C, strain chs3, hits give low values 0.971 | locus YBR171W, strain sec66, hits give low values 0.957 | locus YBR231C, strain swc5, hits give low values 0.991 | locus YBR279W, strain paf1, hits give low values 0.981 | locus YCL011C, strain gbp2, hits give low values 0.976 | locus YCL016C, strain dcc1, hits give low values 0.971 | locus YCL061C, strain MRC1, hits give low values 0.978 | locus YCL069W, strain vba3, hits give low values 0.976 | locus YCR088W, strain abp1, hits give low values 0.974 | locus YDL005C, strain med2, hits give low values 0.978 | locus YDL040C, strain nat1, hits give low values 0.973 | locus YDR001C, strain nth1, hits give low values 0.976 | locus YDR069C, strain doa4, hits give low values 0.978 | locus YDR137W, strain rgp1, hits give low values 0.92 | locus YDR159W, strain sac3, hits give low values 0.992 | locus YDR195W, strain ref2 0.965 | locus YDR297W, strain sur2, hits give low values 0.981 | locus YDR334W, strain swr1, hits give low values 0.96 | locus YDR335W, strain msn5, hits give low values 0.978 | locus YDR392W, strain spt3, hits give low values 0.979 | locus YEL003W, strain gim4, hits give low values 0.978 | locus YEL037C, strain rad23, hits give low values 0.978 | locus YEL061C, strain CIN8 (second series), hits give low values 0.976 | locus YER015W, strain faa2, hits give low values 0.986 | locus YER016W, strain bim1, hits give low values 0.982 | locus YER111C, strain swi4, hits give low values 0.968 | locus YER155C, strain BEM2 (second series), hits give low values 0.975 | locus YFR010W, strain ubp6, hits give low values 0.968 | locus YGL167C, strain pmr1, hits give low values 0.97 | locus YGL173C, strain kem1, hits give low values 0.966 | locus YGL227W, strain vid30, hits give low values 0.975 | locus YGL240W, strain doc1, hits give low values 0.996 | locus YGL253W, strain hxk2, hits give low values 0.994 | locus YHR013C, strain ard1, hits give low values 0.947 | locus YHR027C, strain rpn1, hits give low values 0.979 | locus YHR142W, strain chs7, hits give low values 0.957 | locus YJL092W, strain hpr5, hits give low values 0.976 | locus YJL095W, strain BCK1 (second series), hits give low values 0.979 | locus YJL115W, strain asf1, hits give low values 0.967 | locus YJL129C, strain trk1, hits give low values 0.986 | locus YJL154C, strain vps35, hits give low values 0.974 | locus YJL164C, strain tpk1, hits give low values 0.979 | locus YJL166W, strain qcr8, hits give low values 0.982 | locus YJL187C, strain SWE1, hits give low values 0.978 | locus YKL160W, strain elf1, hits give low values 0.976 | locus YKR026C, strain gcn3, hits give low values 0.978 | locus YKR091W, strain srl3, hits give low values 0.984 | locus YLL001W, strain dnm1, hits give low values 0.975 | locus YLL026W, hits give low values 0.981 | locus YLL041C, strain sdh2, hits give low values 0.982 | locus YLR027C, strain aat2, hits give low values 0.982 | locus YLR221C, strain rsa3, hits give low values 0.969 | locus YLR258W, strain gsy2, hits give low values 0.986 | locus YLR262C, strain YPT6 (second series), hits give low values 0.977 | locus YLR320W, strain mms22, hits give low values 0.977 | locus YLR342W, strain FKS1, hits give low values 0.98 | locus YLR357W, strain rsc2, hits give low values 0.964 | locus YLR370C, strain arc18, hits give low values 0.966 | locus YLR384C, strain iki3, hits give low values 0.963 | locus YML120C, strain ndi1, hits give low values 0.981 | locus YMR058W, strain fet3, hits give low values 0.987 | locus YMR125W, strain sto1, hits give low values 0.981 | locus YMR129W, hits give low values 0.983 | locus YMR205C, strain PFK2, hits give low values 0.982 | locus YMR231W, strain pep5, hits give low values 0.967 | locus YNL071W, strain lat1, hits give low values 0.983 | locus YNL209W, strain ssb2, hits give low values 0.975 | locus YNL248C, strain rpa49, hits give low values 0.98 | locus YNL322C, strain KRE1 (second series), hits give low values 0.989 | locus YNR049C, strain mso1, hits give low values 0.987 | locus YOR001W, strain rrp6, hits give low values 0.97 | locus YOR070C, strain gyp1, hits give low values 0.978 | locus YOR080W, strain dia2, hits give low values 0.969 | locus YOR083W, strain WHI5, hits give low values 0.986 | locus YOR106W, strain vam3, hits give low values 0.984 | locus YOR265W, strain rbl2, hits give low values 0.972 | locus YOR270C, strain vph1, hits give low values 0.952 | locus YOR290C, strain snf2, hits give low values 0.961 | locus YPL051W, strain arl3, hits give low values 0.977 | locus YPL078C, strain atp4, hits give low values 0.97 | locus YPL106C, strain sse1, hits give low values 0.97 | locus YPL240C, strain hsp82, hits give low values 0.982

O=c1onc2n1-c1cc(Br)ccc1OC2
active: locus YNL153C, strain GIM3, hits give low values 0.763
inactive: locus YAL013W, strain DEP1, hits give low values 0.994 | locus YAL040C, strain CLN3, hits give low values 0.991 | locus YCL061C, strain MRC1 (second series), hits give low values 1.01 | locus YDR363W, strain ESC2, hits give low values 0.995 | locus YER002W, strain NOP16, hits give low values 1 | locus YGR078C, strain PAC10, hits give low values 0.952 | [1] 1 | locus YMR263W, strain SAP30, hits give low values 1.01 | [2] 0.989 | locus YNL175C, strain NOP13, hits give low values 1 | locus YNL197C, strain WHI3, hits give low values 1.02 | locus YNL224C, strain SQS1, hits give low values 1 | [3] 0.998 | locus YOR083W, strain WHI5 (second series), hits give low values 0.882 | locus YPL241C, strain CIN2, hits give low values 1
